Data on 96 compounds can be found in ChEMBL document CHEMBL1201862, “PubChem BioAssay data set” (2004).

About 2,100 (0.53%) of roughly 400,000 compounds were called active. Roughly 14% stayed inconclusive and do not appear here. How the calls were made is not given here. The entries come from a sample that favours actives as a whole.

In the assay the target is Ataxin-2 (Homo sapiens) (UniProt Q99700). The experiment in a line: qHTS for Inhibitors of ATXN expression. In kind it is functional.
Sequence of Ataxin-2 (Homo sapiens) (Q99700 whole entry): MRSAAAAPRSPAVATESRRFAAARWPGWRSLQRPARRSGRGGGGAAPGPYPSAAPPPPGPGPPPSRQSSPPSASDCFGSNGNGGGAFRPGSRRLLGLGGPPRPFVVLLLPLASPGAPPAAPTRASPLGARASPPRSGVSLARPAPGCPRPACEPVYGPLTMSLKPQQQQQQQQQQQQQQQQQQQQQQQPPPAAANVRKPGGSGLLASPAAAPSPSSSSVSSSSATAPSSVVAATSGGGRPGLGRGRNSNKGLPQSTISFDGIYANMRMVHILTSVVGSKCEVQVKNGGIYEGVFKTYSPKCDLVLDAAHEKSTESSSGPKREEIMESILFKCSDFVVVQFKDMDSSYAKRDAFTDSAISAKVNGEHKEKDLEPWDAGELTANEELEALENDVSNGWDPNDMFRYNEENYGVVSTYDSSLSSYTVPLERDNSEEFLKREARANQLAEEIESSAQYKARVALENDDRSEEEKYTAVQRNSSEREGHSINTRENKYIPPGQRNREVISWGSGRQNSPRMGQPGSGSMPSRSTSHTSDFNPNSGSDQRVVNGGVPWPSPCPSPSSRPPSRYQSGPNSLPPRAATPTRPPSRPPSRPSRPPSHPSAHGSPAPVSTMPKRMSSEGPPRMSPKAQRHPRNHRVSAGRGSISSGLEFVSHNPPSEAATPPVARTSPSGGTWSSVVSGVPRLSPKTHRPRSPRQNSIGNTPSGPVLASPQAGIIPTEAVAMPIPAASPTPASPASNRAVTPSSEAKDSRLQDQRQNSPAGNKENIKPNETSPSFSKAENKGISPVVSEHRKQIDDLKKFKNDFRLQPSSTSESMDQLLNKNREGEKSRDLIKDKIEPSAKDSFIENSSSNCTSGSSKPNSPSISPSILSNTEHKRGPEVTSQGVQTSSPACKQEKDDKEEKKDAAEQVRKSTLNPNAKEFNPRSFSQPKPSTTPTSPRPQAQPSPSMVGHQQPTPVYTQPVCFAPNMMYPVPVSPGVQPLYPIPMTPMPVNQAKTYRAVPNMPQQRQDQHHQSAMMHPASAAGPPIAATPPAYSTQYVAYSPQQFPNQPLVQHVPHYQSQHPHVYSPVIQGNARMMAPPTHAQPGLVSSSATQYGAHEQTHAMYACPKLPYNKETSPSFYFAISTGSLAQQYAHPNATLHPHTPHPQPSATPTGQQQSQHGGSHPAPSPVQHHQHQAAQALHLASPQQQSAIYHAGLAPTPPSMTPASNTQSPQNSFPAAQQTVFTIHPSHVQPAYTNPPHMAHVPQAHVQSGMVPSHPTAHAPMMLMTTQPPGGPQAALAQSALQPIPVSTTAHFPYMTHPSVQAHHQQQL
As for `O=C(O)c1cc(-c2ccc(-c3ccc(F)cc3)o2)nc2ccccc12`, the Potency result is “inactive”.
Regarding `O=C1c2cccc3c([N+](=O)[O-])ccc(c23)C(=O)N1Cc1cccnc1`, the Potency entry is “inactive”.
`CCCCn1c(NC(=O)c2ccccc2)c(C#N)c2nc3ccccc3nc21`: the Potency entry was “inactive”.
`NC(=O)c1nsc(C(=O)N(c2cccc(F)c2)C(C(=O)NCc2ccccc2)c2ccc(O)cc2)c1N` (stereo unspecified): the Potency entry is “inactive”.
With `CC(C)Cc1ccc(C(C)/C=C2/CCC(CN3CCCCC3)C2=O)cc1` (stereo unspecified) the figure was 35.5 µM (active); with `COc1ccc(NC(=O)c2c(NC(=O)CCC(=O)O)sc3c2CCCCC3)cc1`, “inactive”; with `Cc1ccc(/N=c2\oc3cc(O)ccc3cc2C(N)=O)cc1`, “inactive”.
Take `O=C(c1cnn(-c2ccccc2)c1)c1cc(F)ccc1O`: the Potency entry is “inactive”.
With `O=S(=O)(c1ccc(N2CCC(c3ccc(Cl)cc3)=N2)cc1)N(CCO)CCO` the entry was “inactive”.
With `O=C1c2cccc3c(O)ccc(c23)C(=O)N1c1ccc(Cl)cc1`, the Potency result is “inactive”.
The same measure for `Cn1ncc(Oc2ccc([N+](=O)[O-])cc2)c(Cl)c1=O`: “inactive”; for `CCOc1ccc(CCN2C(=O)C(=O)N([C@@H](CC(C)C)CN3CCC[C@@H]3CN3C(=O)C(=O)NC[C@@H]3CC(C)C)C[C@@H]2Cc2ccccc2)cc1`: 12.6 µM (active).
With `O=C(OCc1nc(O)c2c(-c3ccccc3)csc2n1)c1cc(Cl)ccc1[N+](=O)[O-]` the entry was “inactive”.
`CC(=O)NC1C(=O)N(CCN2CCOCC2)c2ccc(C)cc21` (stereo unspecified): the Potency result is “inactive”.
Turning to `C/N=c1\scc(-c2ccc(OC)cc2)n1/N=C(\C)c1cccnc1`, the Potency result is “inactive”.
With `Cc1cccc(C(=O)NCC(=O)OCC(=O)N2CCc3ccccc32)c1` the entry was “inactive”; with `Cc1ccccc1NC(=O)c1nc(S(C)(=O)=O)ncc1Cl`, “inactive”; with `Oc1cccc2ccc(Nc3ccccn3)nc12`, 39.8 µM (active).
As for `Oc1c(Cl)cc(Cl)cc1/C=N/NC(=S)NC1CC2C=CC1C2` (stereo unspecified), the Potency entry is “inactive”.
With `COCCn1/c(=N/C(=O)c2cc(-c3cccs3)nc3ccccc23)sc2cc(S(N)(=O)=O)ccc21`, the Potency result is “inactive”.
The same measure for `CCOC(=O)C1CCCN(C(=O)c2sc3nc4n(c(=O)c3c2C)CCC4)C1` (stereo unspecified): “inactive”.
The same measure for `COc1cc(C(=O)Nc2ccn(C)n2)ccc1OC(F)F`: “inactive”.
As for `Cc1nc(NN)c2c3c(sc2n1)COC(C)(C)C3`, the Potency entry is “inactive”.
The same measure for `Cc1sc(Cc2nc(O)cs2)nc1-c1ccccc1`: “inactive”.
The same measure for `O=C(NCc1cccnc1)/C(=C\c1ccc(-c2cccc(Cl)c2)o1)S(=O)(=O)c1ccccc1`: 31.6 µM (active); for `Nc1ccc(C(=O)NCc2ccccc2)cc1`: “inactive”; for `Cc1nc(Cl)c(C(=O)NCc2ccccc2)c(C)c1Cl`: “inactive”.
The same measure for `COc1cc(/C=C2/C(=N)N3N=C(CC(=O)N4CCOCC4)SC3=NC2=O)ccc1OCc1ccccc1`: “inactive”; for `CCCCN(CCCC)CC(O)Cn1c2ccccc2c(=O)c2ccccc21` (stereo unspecified): “inactive”; for `Cc1cc(S(=O)(=O)N2CCCC2)ccc1OCC(=O)Nc1ccc(C(N)=O)cc1`: “inactive”.
Regarding `Cc1cccc(OCc2nnc(SCC(=O)O)n2-c2ccccc2)c1`, the Potency is 39.8 µM (active).
In the case of `COc1cc(/C=C(\C#N)C(=O)Nc2cc(C(F)(F)F)ccc2Cl)ccc1OCC(=O)Nc1cccc(C(F)(F)F)c1`, the Potency result is “inactive”.
On to `COc1ccc(C[C@H]2CN3C(=NC[C@@H]3Cc3ccc(O)cc3)N2CCNC(=O)c2ccc(C)c(Br)c2)cc1`, for which the Potency is 39.8 µM (active).
Turning to `Cc1ccc(-c2nc3cnccn3c2Nc2c(C)cccc2C)o1`, the Potency entry was “inactive”.
Take `O=C(Oc1cccc(C(=S)N2CCCCC2)c1)c1ccccc1`: the Potency result was “inactive”.
Regarding `Fc1cccc(Cc2c(-c3ccco3)nc3ccc(Br)cn23)c1`, the Potency is 39.8 µM (active).
With `Oc1ccc2c(c1)OCC1(O)Cc3cc(O)c(O)cc3C21` (stereo unspecified), the Potency was 39.8 µM (active).
The same measure for `Cc1cc(/C=C(\C#N)C(=O)NCc2cccs2)c(C)[nH]1`: “inactive”.
As to `COc1cc(CC(=O)OCC(=O)N2CCCCC2C)cc(OC)c1OC` (stereo unspecified), the Potency result was “inactive”.
The same measure for `Nc1ccc2nc3c(=O)n(CCc4ccccc4)c(=O)[nH]c3nc2c1`: “inactive”.
With `Cc1cc(=O)oc2c(CN3CCN(CCO)CC3)c(O)ccc12` the entry was “inactive”; with `CC(C)C(=O)NC(Nc1cc(C(F)(F)F)ccc1Cl)C(Cl)(Cl)Cl` (stereo unspecified), “inactive”.
With `COCCCNC(=O)c1ccc2nc3ccccc3c(=O)n2c1` the entry was “inactive”; with `Cc1ccc(C)c(CSc2cn(CCNC(=O)c3cccs3)c3ccccc23)c1`, 31.6 µM (active).
Turning to `COCCN(Cc1ccccc1)C(=O)c1cccc(S(=O)(=O)N2CCCc3ccccc32)c1`, the Potency entry was “inactive”.
Take `Oc1nc(-c2ccccc2)nc2sc(-c3ccccc3)cc12`: the Potency entry was “inactive”.
With `CCCCn1c(=O)nc2n(-c3ccccc3)c3ccccc3cc-2c1=O` the entry was “inactive”; with `Cc1ccc2oc(Nc3nc(C)c(C)c(C)n3)nc2c1`, “inactive”; with `CCCOc1ccc(C2C(C(=O)OC)=CN(CCOC)C=C2C(=O)OC)cc1`, “inactive”.
With `CSCCC(=O)N(C)CC1CCCN(CCc2cccc(C(F)(F)F)c2)C1` (stereo unspecified) the entry was “inactive”; with `Cn1c(COc2ccc(C(=O)O)cc2)nc2ccccc21`, “inactive”; with `O=C1C(Br)=C(c2ccccc2)C(c2ccccc2)=C1c1ccccc1`, 39.8 µM (active).
For `CCOc1ccccc1N(CC)C(=O)Cn1ncc2c(=O)oc3ccccc3c21`, the Potency entry is “inactive”.
Take `C#CCOCCOCCOCCNc1nc(N2CCN(C(=O)CCCCCCCCCCNC(=O)[C@@H](CCC(=O)O)n3cc(CCCCCN)nn3)CC2)nc(N2CCN(C(=O)CCCCCCCCCCNC(=O)[C@H](CCCCN)n3cc(C[C@@H](C)CC)nn3)CC2)n1`: the Potency is 31.6 µM (active).
`CCOc1ccc(OCC)c(NC(=O)CN(c2ccc(C)cc2)S(=O)(=O)c2c(C)n[nH]c2C)c1`: the Potency was 35.5 µM (active).
With `NNC(=O)c1cccc(Cn2cc(Br)c([N+](=O)[O-])n2)c1` the entry was “inactive”.
With `Nc1cccc2c1C(=O)N(C(=O)c1ccco1)C2=O` the entry was “inactive”; with `O=C(Cc1c(F)cccc1Cl)N(Cc1ccccc1)c1ccccn1`, “inactive”.
The same measure for `Fc1ccc(C2CC(c3cccs3)=NN2c2ccccc2)cc1` (stereo unspecified): “inactive”; for `C[C@H]1CN([C@@H](C)CO)S(=O)(=O)c2ccc(Br)cc2O[C@@H]1CN(C)Cc1ccccc1`: 39.8 µM (active).
Take `NC(c1csc(NC(=O)Nc2cccc(C(F)(F)F)c2)n1)C1CCCCC1` (stereo unspecified): the Potency was 28.2 µM (active).
As for `Cc1ccc(Cn2c(C(=O)O)c(CNCc3ccc(C)o3)c3ccc(C)cc32)cc1`, the Potency was 35.5 µM (active).
With `COc1ccc(-c2c(C)c3ccc(O)c(CN4CCCC4)c3oc2=O)cc1OC` the entry was “inactive”; with `O=C(NC1CC1)c1cc(-c2ccc(Br)cc2)nc2ccccc12`, “inactive”.
The same measure for `CN(O)C(=S)c1ccccc1`: 8.91 µM (active); for `CCOc1ccc(-c2nnc(SCC(=O)Nc3ccc4c(c3)c3ccccc3n4CC)n2N)cc1`: 31.6 µM (active); for `CCOc1ccc(-c2nc(O)c3c(-c4cccs4)csc3n2)cc1`: “inactive”.
With `COc1ccc(-c2ccc3c(N)c(C(=O)Nc4ccc(C)cc4C)sc3n2)cc1OC` the entry was “inactive”; with `O=C(NCc1ccc(F)cc1)c1ccc(CS(=O)(=O)c2ccc(Br)cc2)o1`, “inactive”; with `c1cc2cc(CNc3nc(NCC4CC4)nc4ccsc34)ccc2o1`, 25.1 µM (active).
For `COC(=O)c1ccc(CSc2nc(C(F)F)cc(C)c2C#N)o1`, the Potency entry was “inactive”.
`COc1ccc(C(=O)NNC(=O)CSc2nc3c(=O)n(C)c(=O)n(C)c3[nH]2)cc1`: the Potency entry was “inactive”.
The same measure for `CSc1nc(Nc2ccc(F)cc2)cc(-c2ccccc2)n1`: 22.4 µM (active); for `COc1cc(NS(=O)(=O)c2ccc(N/C=C\C(=O)c3ccc(F)cc3)cc2)nc(OC)n1`: “inactive”.
On to `CCn1c2ccccc2nc2cc3c(cc21)c(Cl)c(=O)c1ccccc13`, for which the Potency was 7.94 µM (active).
The same measure for `Cc1ccc(NC(=O)CSc2nnc(-c3cc(C)on3)o2)cc1`: “inactive”.
Take `COc1c(C)cc(S(=O)(=O)NCc2ccco2)c(C)c1C`: the Potency entry is “inactive”.
The same measure for `CCC(CC)C(=O)N(C)c1c(C)nc2c(OCCC3CCCCC3)cccn12`: 31.6 µM (active); for `COc1ccc(C2CC(c3cccc(F)c3)=NN2c2ccc(S(N)(=O)=O)cc2)cc1` (stereo unspecified): “inactive”; for `Cc1noc(/C=C/Nc2ccc(F)cc2F)c1[N+](=O)[O-]`: “inactive”.
The same measure for `Oc1ccccc1C1=NN(c2ccccc2)C(c2ccccc2)C1` (stereo unspecified): “inactive”; for `CC(=O)/N=c1\c(C#N)cc2c(=O)n3cccc(C)c3nc2n1Cc1ccco1`: “inactive”; for `N#Cc1ccc(/C=C/C(=O)c2cccnc2)cc1`: 25.1 µM (active).
Turning to `Cc1ccc(NC(=O)CSc2nc3ccccc3c(=O)n2CCCC(=O)NCCCN2CCOCC2)cc1`, the Potency result is “inactive”.
With `COc1cc(C(=O)Nc2ccc(Br)cc2C(=O)c2cc(OC)c(OC)c(OC)c2)cc(OC)c1OC` the entry was “inactive”.
The same measure for `O=C(COC(=O)c1cc(S(=O)(=O)N2CCCCC2)ccc1N1CCOCC1)c1ccccc1Cl`: “inactive”.
Regarding `COc1ccccc1N1C(=O)c2cccc3c(Cl)ccc(c23)C1=O`, the Potency result was “inactive”.
For the compound `COc1cc2c(cc1NC(=O)COC(=O)/C=C/c1ccccc1)oc1ccccc12`, the Potency was 17.8 µM (active).
The same measure for `Cc1ccc(NC(=O)c2[nH]cnc2C(=O)NCCCCCNC(=O)OC(C)(C)C)cc1`: 39.8 µM (active); for `CCN(CC)c1ccc2cc(-c3nnc(-c4cccc(Cl)c4)o3)c(=O)oc2c1`: “inactive”.
With `CCOc1ccc(-n2cc(C(=O)c3cc(Cl)ccc3O)cc(C#N)c2=O)cc1`, the Potency result was “inactive”.
Consider `Cc1ccc(CNC(=O)CS(=O)(=O)Cc2nc(-c3ccccc3F)oc2C)cc1`, for which the Potency result was “inactive”.
Regarding `O=C(Nc1nccs1)c1cccnc1O`, the Potency result was “inactive”.
Take `CCOC(=O)c1c(NC(=O)c2ccccc2Cl)sc2c1CCc1ccccc1-2`: the Potency entry is “inactive”.
The same measure for `O=C/C(=N\Nc1ccccc1)C(=O)c1ccc(Cl)cc1`: 9.47 µM (active); for `COCc1nnc(NS(=O)(=O)c2ccc(OC)cc2)s1`: “inactive”.
